Measurements as given in PubChem BioAssay (EPA / NIEHS).
Activity calls are given as the source filed them. How the source made its calls: active means hit-call score of the fitted dose curve at least 0.9, where 1 is the maximum; inactive means score below 0.9.

Assays:
[1] = read-out: Monokine induced gamma interferon (MIG), CXCL9 (gene 4283); assay: BSK_CASM3C_MIG: BioMAP Diversity Plus: CASM3C Assay for Monokine induced gamma interferon (MIG) Biomarker Activity (AID 2283048); settings: primary human coronary artery smooth muscle cells; actives raise or lower the signal;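 further: MIG protein level measured by ELISA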
[2] = read-out: serum amyloid A (SAA), SAA1 (gene 6288); assay: BSK_CASM3C_SAA: BioMAP Diversity Plus: CASM3C Assay for serum amyloid A (SAA) Biomarker Activity (AID 2283049); settings: primary human coronary artery smooth muscle cells; actives raise or lower the signal;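 further: SAA protein level quantified by ELISA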
[3] = BSK_CASM3C_SRB: Viability Assessment in the BioMAP Diversity Plus: CASM3C Assay (AID 2283050); settings: primary human coronary artery smooth muscle cells;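 further: total protein by SRB staining as cytotoxicity measure in parallel cultures; cells exposed to compound for 24 h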
[4] = read-out: Thrombomodulin, THBD (gene 7056); assay: BSK_CASM3C_Thrombomodulin: BioMAP Diversity Plus: CASM3C Assay for Thrombomodulin Biomarker Activity (AID 2283051); settings: primary human coronary artery smooth muscle cells; actives raise or lower the signal;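 further: thrombomodulin protein level measured by ELISA 24 h after dosing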
[5] = read-out: Tissue Factor, F3 (gene 2152); assay: BSK_CASM3C_TissueFactor: BioMAP Diversity Plus: CASM3C Assay for Tissue Factor Biomarker Activity (AID 2283052); settings: primary human coronary artery smooth muscle cells; actives raise or lower the signal;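 further: cell surface tissue factor protein level read by ELISA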
[6] = read-out: Interferon-gamma inducible Protein 10 (IP10), CXCL10 (gene 3627); assay: BSK_hDFCGF_IP10: BioMAP Diversity Plus: hDFCGF Assay for Interferon-gamma inducible Protein 10 (IP10) Biomarker Activity (AID 2283053); settings: primary human foreskin fibroblasts; actives raise or lower the signal
Procedure, shortened: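 Cells: human dermal foreskin fibroblasts. Exposure: 24 h post-dosing. Detection: IP-10 ELISA, with values expressed against DMSO controls and fitted in both directions.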

[7] = read-out: Urokinase-type plasminogen activator receptor (uPAR), PLAUR (gene 5329); assay: BSK_CASM3C_uPAR: BioMAP Diversity Plus: CASM3C Assay for Urokinase-type plasminogen activator receptor (uPAR) Biomarker Activity (AID 2283054); settings: primary human coronary artery smooth muscle cells; actives raise or lower the signal;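 further: cell-surface uPAR protein level quantified by ELISA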
[8] = read-out: Vascular cell adhesion molecule 1 (VCAM1), VCAM1 (gene 7412); assay: BSK_CASM3C_VCAM1: BioMAP Diversity Plus: CASM3C Assay for Vascular cell adhesion molecule 1 (VCAM1) Biomarker Activity (AID 2283055); settings: primary human coronary artery smooth muscle cells; actives raise or lower the signal;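 further: VCAM-1 protein level quantified by ELISA on the cells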
[9] = read-out: Collagen III, COL3A1 (gene 1281); assay: BSK_hDFCGF_CollagenIII: BioMAP Diversity Plus: hDFCGF Assay for Collagen III Biomarker Activity (AID 2283056); settings: primary human foreskin fibroblasts; actives raise or lower the signal
Procedure, shortened: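 Cells: human foreskin fibroblasts, primary. Dosing followed by 24 h incubation, then ELISA for collagen III. Both increases and decreases scored relative to DMSO.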

[10] = read-out: Epidermal growth factor receptor (EGFR), EGFR (gene 1956); assay: BSK_hDFCGF_EGFR: BioMAP Diversity Plus: hDFCGF Assay for Epidermal growth factor receptor (EGFR) Biomarker Activity (AID 2283057); settings: primary human foreskin fibroblasts; actives raise or lower the signal
Procedure, shortened: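 Dosing human primary skin fibroblasts, then measuring surface EGFR by ELISA at 24 h, gives the endpoint; gains and losses relative to DMSO were fitted in both directions.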

Measured: AC50

COP(=S)(OC)SCn1nnc2ccccc2c1=O
not listed: [9] | [10]
inactive: all other assays above

CCOC(=O)C(C)OC(=O)c1cc(Oc2ccc(C(F)(F)F)cc2Cl)ccc1[N+](=O)[O-] (configuration not stated)
not listed: [9] | [10]
inactive: all other assays above

CC(C)C1(C)N=C(c2ncccc2C(=O)O)NC1=O (configuration not stated)
not listed: [9] | [10]
inactive: all other assays above

CCNP(=S)(OC)O/C(C)=C/C(=O)OC(C)C (configuration not stated)
not listed: [10]
inactive: all other assays above

CCCC(=NOCC)C1=C(O)CC(CC(C)SCC)CC1=O (configuration not stated)
not listed: [10]
inactive: all other assays above

OC(c1ccc(Cl)cc1)(c1ccc(Cl)cc1)C(Cl)(Cl)Cl
inactive: [5]
active: [1] 31.3 µM | [2] 32.2 µM | [3] 35.2 µM | [4] 33.1 µM | [6] 9.87 µM | [7] 32.9 µM | [8] 27.2 µM | [9] 10.3 µM

CNC(=O)N(C)c1nnc(C(C)(C)C)s1
not listed: [9] | [10]
inactive: all other assays above

CCOc1nc(C(Cl)(Cl)Cl)ns1
not listed: [10]
inactive: all other assays above

COC(=O)c1c(C(F)F)nc(C(F)(F)F)c(C2=NCCS2)c1CC(C)C
active: [4] 18 µM | [6] 6.09 µM
not listed: [9] | [10]
inactive: all other assays above

Clc1cccc(C(Cl)(Cl)Cl)n1
active: [6] 29.8 µM
not listed: [10]
inactive: all other assays above

CCSC(=O)N1CCCCCC1
not listed: [10]
inactive: all other assays above

COc1cc(OC)nc(NC(=O)NS(=O)(=O)c2ncccc2OCC(F)(F)F)n1
not listed: [9] | [10]
inactive: all other assays above

CC(C)Nc1nc(Cl)nc(NC(C)C)n1
active: [7] 13.6 µM
not listed: [10]
inactive: all other assays above

COC(=O)NS(=O)(=O)c1ccc(N)cc1
not listed: [10]
inactive: all other assays above

CCCCC(C#N)(Cn1cncn1)c1ccc(Cl)cc1 (configuration not stated)
active: [7] 1.12 µM
not listed: [10]
inactive: all other assays above

N#CN=C1SCCN1Cc1ccc(Cl)nc1
not listed: [9] | [10]
inactive: all other assays above

N#Cc1c[nH]cc1-c1cccc2c1OC(F)(F)O2
active: [4] 22.7 µM
not listed: [9] | [10]
inactive: all other assays above

O=C(Nc1ccccc1-c1ccc(Cl)cc1)c1cccnc1Cl
not listed: [9] | [10]
inactive: all other assays above

CS(=O)(=O)c1ccc(C(=O)C2C(=O)CCCC2=O)c([N+](=O)[O-])c1
not listed: [10]
inactive: all other assays above

CC(C)(C)C(=O)C(Oc1ccc(Cl)cc1)n1cncn1 (configuration not stated)
not listed: [10]
inactive: all other assays above

COC(=O)NC(=S)Nc1ccccc1NC(=S)NC(=O)OC
not listed: [9] | [10]
inactive: all other assays above

CSC(=O)c1c(C(F)F)nc(C(F)(F)F)c(C(=O)SC)c1CC(C)C
active: [4] 20 µM | [6] 25.5 µM
not listed: [9] | [10]
inactive: all other assays above

Clc1nc(Cl)nc(Nc2ccccc2Cl)n1
active: [6] 32 µM
not listed: [9] | [10]
inactive: all other assays above

O=c1n(Cl)c(=O)n(Cl)c(=O)n1Cl
active: [4] 12.7 µM | [6] 20 µM
not listed: [10]
inactive: all other assays above

C=CCOC(=O)C(C)(C)OC(=O)c1cc(-n2c(=O)cc(C(F)(F)F)n(C)c2=O)ccc1Cl
active: [2] 0.859 µM | [6] 1.2 µM | [7] 0.984 µM
not listed: [9] | [10]
inactive: all other assays above

CC(C)Oc1cccc(NC(=O)c2ccccc2C(F)(F)F)c1
not listed: [9] | [10]
inactive: all other assays above

CN/C(=N\[N+](=O)[O-])NCc1cnc(Cl)s1
not listed: [10]
inactive: all other assays above

Cc1nc(N(C)C)nc(OC(=O)N(C)C)c1C
not listed: [9] | [10]
inactive: all other assays above

COC(=O)N(C(=O)N1CO[C@@]2(C(=O)OC)Cc3cc(Cl)ccc3C2=N1)c1ccc(OC(F)(F)F)cc1
active: [6] 13.5 µM
not listed: [10]
inactive: all other assays above

CCOP(=S)(OCC)Oc1nc(Cl)n(C(C)C)n1
active: [6] 26.7 µM
not listed: [10]
inactive: all other assays above

Cc1ccc(N=CN(C)C=Nc2ccc(C)cc2C)c(C)c1
active: [2] 28.7 µM | [3] 28.5 µM | [4] 31.6 µM | [6] 29.1 µM
inactive: [1] | [5] | [7] | [8]

COCC(=O)N(c1c(C)cccc1C)C(C)C(=O)OC (configuration not stated)
not listed: [10]
inactive: all other assays above

CCNC(=O)NC(=O)C(C#N)=NOC
active: [4] 15.9 µM
not listed: [9] | [10]
inactive: all other assays above

COP(=S)(OC)Oc1ccc([N+](=O)[O-])c(C)c1
active: [6] 14 µM
not listed: [9] | [10]
inactive: all other assays above

CN=C=S
active: [6] 16.6 µM
not listed: [9] | [10]
inactive: all other assays above

C=C(C)CN(CC)c1c([N+](=O)[O-])cc(C(F)(F)F)cc1[N+](=O)[O-]
active: [6] 20 µM
not listed: [9] | [10]
inactive: all other assays above

COc1ccc(-c2ccccc2)cc1NNC(=O)OC(C)C
not listed: [9]
inactive: all other assays above

COP(=O)(OC)O/C(C)=C/C(=O)N(C)C
not listed: [9]
inactive: all other assays above
